These results are taken from PubChem BioAssay (NCATS).

The source made the active and inactive calls. Calls come from the whole dose curve; as a rule, active = well fitted activation curve with a large enough effect; inconclusive = small, poorly fitted or top-dose-only effect; inactive = flat fitted curve, though single readings scatter. Square brackets hold non-standard residues; d marks the D form. Peptide text beside a SMILES is read from it. Orn = NCCC[CH](N)C(=O)O

The test in a line: Confirmation and Secondary Assay for Modulators of Hemoglobin Beta Chain Splicing at IVS2 705 locus (AID 930). Note: % of control where 0% means no effect. Particulars: HeLa EGFP-705 splicing reporter, GFP fluorescence, 48 h; series mostly up to 46.1 µM; activation: at the top concentration. The text has this: NIH Chemical Genomics Center [NCGC] NIH Molecular Libraries Screening Centers Network [MLSCN] MLSCN Grant: 1 X01 MH080684-01 PI Name: Dr. Ryszard Kole NCGC Assay Overview: Modulation of Alternative Splicing as Therapy Abnormal splicing is associated with a number of diseases, including cancer and genetic diseases such as cystic fibrosis, muscular dystrophy and beta-thalassemia. Alteration of disease associated splicing patterns provides a promising target for treatment. […] Mutations in the second intron of the b-globin gene at positions 654 or 705 are clinically relevant and cause mis-splicing which results in an out of frame gene product. […] EGFP-705 HeLa Cells as screen system. HeLa cell lines were stably transfected with a construct in which the EGFP (enhanced green fluorescent protein) cDNA was interrupted by the second intron of the beta-globin gene (IVS2-705). The ISV2 intron contains mutations which cause mis-splicing of EGFP and premature termination of EGFP which results in a nonfluorescent protein product. […] Expression of the transgene was driven by the CMV promoter. We concluded that a low molecular weight compound, which restored correct splicing of intron 2 would also generate functional EGFP protein, resulting in a fluorescent signal. Thus, the HeLa cells that express the EGFP-705 construct can be used for validation of splice site specificity of compounds identified in primary screening of the ISV2 654 construct.
NCGC Assay Protocol Summary: Confirmatory Screening. Freshly thawed HeLa EGFP-705 cells were seeded in 5 ul of optimem media (Invitrogen) containing 2 % fetal calf serum (Hyclone) and 1x penicillin/streptomycin (Invitrogen) at a concentration of 500 cells per well in 1536-well plates. Cells were incubated overnight at 37C in 5% CO2. The next day, cells were treated with DMSO, 500 nM antisense ISV2 654 PNA control oligo, or library compound and allowed to grow at 37C in 5% CO2 for 2 days. The PNA oligo blocked the mutation site in the intron and allowed proper (wild type) splicing to occur, resulting in full length EGFP expression and also allowed for optimization of the assay parameters. Plates were read in the Acumen Explorer (TTP Labtech) using 488 nm laser excitation and 500-520 nm emission PMT filter in a 1 x 8 uM capture mode. Fluorescnet objects ranging in size from 5 to 250 uM were measured and the total peak GFP intensity for each well was used for data analysis. Keywords: Thalassemia, beta-thalassemia, beta-globin, EGFP, ISV2 654, ISV2 705, SSO, PNA, antisense, splicing, MLSMR, MLSCN, NIH Roadmap, qHTS, NCGC
For the molecule `C[N+]1(C)C2CCC1CC(OC(=O)C(O)c1ccccc1)C2` (stereo not given), the “activation” value was -0.659% (inactive).
As for `Cc1cc(O)cc(=O)o1`, the figure is -2.49% (inactive); as for `CC1(C)CC[C@]2(C(=O)O)C(O)C[C@@]3(C)C(=CCC4[C@@]5(C)CCC(O)C(C)(C)C5CC[C@@]43C)C2C1` (stereo not given in full), -0.0143% [at 38.3 µM] (inactive); as for `COc1ccc(-c2cc(=O)c3c(OC(C)=O)cc(OC(C)=O)cc3o2)cc1`, 0.185% (inactive).
As for `COc1cc2c(cc1OC)-c1c(oc3cc(O)cc(O)c3c1=O)CO2`, the figure is 0.732% (inactive); as for `CC(CCC(=O)O)C1CCC2C3C(=O)CC4CC(=O)CC[C@@]4(C)C3CC(=O)[C@]12C` (stereo not given in full), 0.916% (inactive).
Take `OCC(O)C(O)C(O)C(O)C(O)CO` (stereo not given): the “activation” value is 0.612% [at 38.3 µM] (inactive).
As to `C[C@@]12CCC(OC(=O)c3ccccc3)CC1CCc1ccccc12` (stereo not given in full), the “activation” value was 0.449% [at 38.3 µM] (inactive).
In the case of `CCC1CN2CCc3cc(OC)c(OC)cc3C2CC1CC1NCCc2cc(OC)c(OC)cc21` (stereo not given) it was 4.26% (inactive); in that of `C=C1C([C@@]2(C)C(OC(C)=O)CC(=O)O[C@@](C)(COC(C)=O)C2CC(=O)OC)C(OC=O)C(OC(=O)C(O)C(C)CC)[C@]2(C)C(c3ccoc3)CC(=O)C12O` (stereo not given in full), -0.267% (inactive); in that of `COc1ccc(/C=C/C(=O)c2cc(O)ccc2O)cc1`, 0.633% (inactive).
As for `COc1cc2c(c(OC)c1OC)-c1ccc(OC)c(=O)cc1C(NC(C)=O)CC2` (stereo not given), the “activation” value is 0.24% (inactive).
In the case of `COC(=O)c1c(C)cc(O)cc1O` it was -0.337% [at 38.3 µM] (inactive).
Take `COc1cc(OC)c2c(=O)c(-c3ccccc3)coc2c1`: the “activation” value is 0.122% [at 38.3 µM] (inactive).
As for `COc1cc(OC)c2c(=O)c(-c3ccc4c(c3)OCO4)coc2c1`, the figure is 0.366% [at 38.3 µM] (inactive); as for `CC(=O)c1c(O)cc(O)cc1O`, 2% [at 38.3 µM] (inactive).
Turning to `COC(=O)CC1C(C)(C)C(=O)C2CC3C4=CC(=O)OC(c5ccoc5)[C@]4(C)CCC3[C@@]1(C)C2=O` (stereo not given in full), the “activation” value is 1.25% (inactive).
In the case of `C[N+]1(C)C2CC(OC(=O)C(CO)c3ccccc3)CC1C1OC12` (stereo not given) it was 2.63% (inactive); in that of `NC(=O)c1ccc[n+]([C@@H]2OC(COP(=O)([O-])OP(=O)(O)OCC3OC(n4cnc5c(N)ncnc54)C(O)C3O)C(O)C2O)c1` (stereo not given in full), 1.73% (inactive).
Regarding `CC(=O)c1ccc[nH]1`, the “activation” value is 1.33% [at 38.3 µM] (inactive).
In the case of `OC1C=C2CCN3Cc4cc5c(cc4C(C1O)C23)OCO5` (stereo not given) it was 0.624% (inactive).
As for `CC(C)CC1NC(=O)C(CCCN)NC(=O)C(C(C)C)NC(=O)C2CCCN2C(=O)C(Cc2ccccc2)NC(=O)C(CC(C)C)NC(=O)C(CCCN)NC(=O)C(C(C)C)NC(=O)C2CCCN2C(=O)C(Cc2ccccc2)NC1=O` (stereo not given) (cyclo(FPV[Orn]LFPV[Orn]L); configuration not given here), the figure is 1.32% (inactive); as for `C=CCCCCCCCCCCCC(O)CC(O)COC(C)=O` (stereo not given) (tested in a mixture with another compound), 3.24% (inactive); as for `Nc1ncnc2c1nc(Br)n2C1OC(CO)C(O)C1O` (stereo not given), -0.251% [at 38.3 µM] (inactive).
Take `Nc1nc2c(ncn2C2CC(O)C(CO)O2)c(=O)[nH]1` (stereo not given): the “activation” value is -0.113% [at 38.3 µM] (inactive).
As for `CSCCC(N)C(=O)NC(CC(C)C)C(=O)NC(Cc1ccccc1)C(=O)O` (stereo not given), the figure is 0.868% [at 38.3 µM] (inactive).
In the case of `CC(=O)OC(C)(C)C1Cc2cc3ccc(=O)oc3cc2O1` (stereo not given) it was 0.336% [at 38.3 µM] (inactive); in that of `CCCCCC(=O)O[C@@]1(C(C)=O)CCC2C3CCC4=CC(=O)CC[C@@]4(C)C3CC[C@]21C` (stereo not given in full), 0.345% (inactive); in that of `Cc1onc(-c2c(Cl)cccc2Cl)c1C(=O)NC1C(=O)N2C1SC(C)(C)C2C(=O)O` (stereo not given), 1.65% (inactive).
With `COc1c2c(cc3occ(-c4ccc5c(c4)OCO5)c(=O)c13)OC(C)(C)C=C2`, the “activation” value was 0.549% [at 38.3 µM] (inactive).
In the case of `C=CC(C1=CC(=O)C(OC)=CC1=O)c1ccc(OC)cc1` (stereo not given) it was -0.46% [at 38.3 µM] (inactive).
Turning to `O=c1c2cc(O)c(O)cc2oc2cc(O)c(C3OC(CO)C(O)C(O)C3O)c(O)c12` (stereo not given), the “activation” value was -0.645% (inactive).
In the case of `CC(=O)OC1CCC2(C)C3=C(CCC2C1(C)C)[C@@]1(C)CCC(C(C)CCC=C(C)C)[C@@]1(C)CC3` (stereo not given in full) it was -1.81% (inactive); in that of `NC(Cc1cnc[nH]1)C(=O)Nc1ccc2ccccc2c1` (stereo not given), 1.03% [at 38.3 µM] (inactive).
As for `O=c1[nH]cnc2c1ncn2C1CC(O)C(CO)O1` (stereo not given), the figure is 0.3% [at 38.3 µM] (inactive).
For `CC(C)=CCc1c(O)cc2occ(-c3ccc4c(c3)OCO4)c(=O)c2c1O`, the “activation” value is -0.251% (inactive).
On to `CC1CC2C3CCC4=CC(=O)C=C[C@@]4(C)[C@]3(F)C(O)C[C@]2(C)[C@]1(O)C(=O)COP(=O)(O)O` (stereo not given in full), for which the “activation” value is 0.915% (inactive).
For the molecule `Nc1ncn(C2OC(CO)C(O)C2O)c(=O)n1` (stereo not given), the “activation” value was 0.194% (inactive).
With `Nc1nc(=O)n(C2OC(CO)C(O)C2O)cc1Cl` (stereo not given), the “activation” value is 1.02% [at 38.3 µM] (inactive).
As for `CC1c2cccc(O)c2C(O)=C2C(=O)[C@]3(O)C(O)=C(C(N)=O)C(=O)C(N(C)C)C3C(O)C21` (stereo not given in full), the figure is 1.82% (inactive).
